Assay results from PubChem BioAssay AID1159580 (chemical genetic matrix, 2015).
Where “and” joins values, the source holds several entries; their conditions need not be identical. Equal entries are not always repeated. Screen size: about 5,500 compounds; about 2,000 (36%) were called active. Inconclusive results (about 18%) are left out. Rule as the data show it: active = normalized growth mostly below about 0.91 (no sharp cut-off); inconclusive = no clear call, values can overlap the other calls; inactive = mostly above about 0.92. This is one part of the list.

Assay: chemical genetic growth profiling, strain panel (AID 1159580);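 also: tested at 20 µM; growth read once vehicle control cultures reached saturation at 30 °C; 1 = growth at the plate median or of vehicle wells; lower values mean less growth of the strain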
Settings: S. cerevisiae deletion strains, growth OD

Measured: normalized growth

CO[C@@]1(NC(=O)Cc2cccs2)C(=O)N2C(C(=O)O)=C(COC(N)=O)CS[C@@H]21
inactive: locus YAL013W, strain DEP1, stronger effect = lower value 1 | locus YAL021C, strain ccr4, stronger effect = lower value 0.939 | locus YAL026C, strain drs2, stronger effect = lower value 0.969 | locus YAL030W, strain snc1, stronger effect = lower value 0.982 | locus YBL061C, strain skt5, stronger effect = lower value 0.97 | locus YBR009C, strain hhf1, stronger effect = lower value 1.02 | locus YBR021W, strain FUR4, stronger effect = lower value 1.01 | locus YBR023C, strain chs3, stronger effect = lower value 0.971 | locus YBR171W, strain sec66, stronger effect = lower value 0.968 | locus YBR229C, strain ROT2, stronger effect = lower value 1.01 | locus YBR231C, strain swc5, stronger effect = lower value 1.03 | locus YBR279W, strain paf1, stronger effect = lower value 0.972 | locus YCL011C, strain gbp2, stronger effect = lower value 0.976 | locus YCL016C, strain dcc1, stronger effect = lower value 0.955 | locus YCL029C, strain bik1, stronger effect = lower value 0.995 | locus YCL069W, strain vba3, stronger effect = lower value 0.989 | locus YCR088W, strain abp1, stronger effect = lower value 0.975 | locus YDL005C, strain med2, stronger effect = lower value 0.981 | locus YDL035C, strain GPR1, stronger effect = lower value 1.01 | locus YDL040C, strain nat1, stronger effect = lower value 0.981 | locus YDL074C, strain BRE1, stronger effect = lower value 1.02 | locus YDL101C, strain DUN1, stronger effect = lower value 1.01 | locus YDL134C, strain PPH21, stronger effect = lower value 1 | locus YDL185W, strain tfp1, stronger effect = lower value 0.994 | locus YDL192W, strain arf1, stronger effect = lower value 1 | locus YDR001C, strain nth1, stronger effect = lower value 0.971 | locus YDR069C, strain doa4, stronger effect = lower value 0.963 | locus YDR101C, strain arx1, stronger effect = lower value 0.984 | locus YDR137W, strain rgp1, stronger effect = lower value 0.94 | locus YDR150W, strain NUM1, stronger effect = lower value 1.01 | locus YDR159W, strain sac3, stronger effect = lower value 0.943 | locus YDR162C, strain NBP2, stronger effect = lower value 1 | locus YDR195W, strain ref2 0.98 | locus YDR297W, strain sur2, stronger effect = lower value 0.998 | locus YDR318W, strain mcm21, stronger effect = lower value 0.992 | locus YDR334W, strain swr1, stronger effect = lower value 0.97 | locus YDR335W, strain msn5, stronger effect = lower value 0.955 | locus YDR388W, stronger effect = lower value 0.99 | locus YDR392W, strain spt3, stronger effect = lower value 0.838 | locus YDR502C, strain sam2, stronger effect = lower value 0.991 | locus YEL003W, strain gim4, stronger effect = lower value 0.983 | locus YEL037C, strain rad23, stronger effect = lower value 0.97 | locus YEL061C, strain CIN8 (second series), stronger effect = lower value 0.976 | locus YEL061C, strain CIN8, stronger effect = lower value 1.01 | locus YER015W, strain faa2, stronger effect = lower value 0.99 | locus YER016W, strain bim1, stronger effect = lower value 0.949 | locus YER110C, stronger effect = lower value 0.997 | locus YER111C, strain swi4, stronger effect = lower value 0.96 | locus YER155C, strain BEM2 (second series), stronger effect = lower value 0.977 | locus YER155C, strain BEM2, stronger effect = lower value 1 | locus YER167W, strain BCK2, stronger effect = lower value 1 | locus YFR010W, strain ubp6, stronger effect = lower value 1.01 | locus YGL078C, strain dbp3, stronger effect = lower value 0.986 | locus YGL086W, strain mad1, stronger effect = lower value 0.987 | locus YGL167C, strain pmr1, stronger effect = lower value 0.978 | locus YGL173C, strain kem1, stronger effect = lower value 0.987 | locus YGL227W, strain vid30, stronger effect = lower value 0.98 | locus YGL240W, strain doc1, stronger effect = lower value 1 | locus YGL248W, strain PDE1, stronger effect = lower value 1.01 | locus YGL253W, strain hxk2, stronger effect = lower value 0.978 | locus YGR078C, strain PAC10, stronger effect = lower value 1.01 | locus YGR135W, strain pre9, stronger effect = lower value 0.989 | locus YGR252W, strain gcn5, stronger effect = lower value 0.982 | locus YHR013C, strain ard1, stronger effect = lower value 0.935 | locus YHR027C, strain rpn1, stronger effect = lower value 1.01 | locus YHR030C, strain SLT2, stronger effect = lower value 1.01 and 1.08 | locus YHR079C, strain IRE1 (second series), stronger effect = lower value 0.995 | locus YHR079C, strain IRE1, stronger effect = lower value 1.08 | locus YHR094C, strain hxt1, stronger effect = lower value 0.984 | locus YHR129C, strain ARP1, stronger effect = lower value 1 | locus YHR142W, strain chs7, stronger effect = lower value 0.936 | locus YHR200W, strain rpn10, stronger effect = lower value 0.994 | locus YIL066C, strain RNR3, stronger effect = lower value 1.01 | locus YIL073C, strain SPO22, stronger effect = lower value 1.01 | locus YIL125W, strain kgd1, stronger effect = lower value 0.995 | locus YIR030C, strain dcg1, stronger effect = lower value 0.996 | locus YJL092W, strain hpr5, stronger effect = lower value 0.989 | locus YJL095W, strain BCK1 (second series), stronger effect = lower value 0.967 | locus YJL095W, strain BCK1, stronger effect = lower value 1.01 and 1.06 | locus YJL115W, strain asf1, stronger effect = lower value 0.969 | locus YJL129C, strain trk1, stronger effect = lower value 0.914 | locus YJL134W, strain LCB3, stronger effect = lower value 1.01 | locus YJL154C, strain vps35, stronger effect = lower value 0.973 | locus YJL164C, strain tpk1, stronger effect = lower value 0.98 | locus YJL166W, strain qcr8, stronger effect = lower value 0.987 | locus YJL168C, strain set2, stronger effect = lower value 0.992 | locus YJL187C, strain SWE1 (second series), stronger effect = lower value 1.01 | locus YJR043C, strain POL32, stronger effect = lower value 0.986
